Assay [1] in a line: small molecules captured by biotinylated probe aFSTL3 – biochemical, small-molecule microarray, fluorescence 635/667, stem cell growth factor project, primary screen (AID 1064).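 Also: measures binding of the biotinylated anti-FSTL3 antibody to printed compounds.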 Conditions: higher = more signal.
Assay [2] in a line: binders from COS7 lysate, DM2A8 probe, primary screen, torsin A project, cell lysate, small-molecule microarray, fluorescence 635/667 (AID 1065). As to conditions: higher = more signal, COS7 lysate expressing mutant human TOR1A.
Assay [3] is described as follows: small molecules captured by biotinylated probe aFGF2 – biochemical, small-molecule microarray, fluorescence 635/667, stem cell growth factor project, primary screen (AID 1067).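 Also: measures binding of biotinylated aFGF2 protein to printed compounds on slides; z-score merges feature fluorescence and signal-to-noise across triplicate slides.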 Conditions: higher = more signal.
A short description of assay [4]: small molecules captured by biotinylated probe aFGF10 – biochemical, small-molecule microarray, fluorescence 635/667, stem cell growth factor project, primary screen (AID 1071).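 Also: score merges 667 nm spot intensity and signal to noise from triplicate slides.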 Conditions: higher = more signal.
Assay [5] addresses Neurogenic locus notch homolog protein 2 (Homo sapiens) (UniProt Q04721). Put plainly: small molecules binding Notch2 protein – biochemical, small-molecule microarray, 635 nm fluorescence, stem cell growth factors, primary screen (AID 1073). As to conditions: higher = more signal.
The target of assay [6] is Pro-neuregulin-1, membrane-bound isoform (Homo sapiens) (UniProt Q02297). Put plainly: small molecules binding neuregulin-1 protein – biochemical, small-molecule microarray, fluorescence 635/667, psychiatric disease protein project, primary screen (AID 1075).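 Also: score combines 667 nm spot fluorescence with signal to noise.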 Conditions: NRG1 binding, 635 nm fluorescence, higher = more signal.
Sequence of Pro-neuregulin-1, membrane-bound isoform (Homo sapiens) (Q02297 whole entry, looked up, the tested form may be a part, canonical isoform): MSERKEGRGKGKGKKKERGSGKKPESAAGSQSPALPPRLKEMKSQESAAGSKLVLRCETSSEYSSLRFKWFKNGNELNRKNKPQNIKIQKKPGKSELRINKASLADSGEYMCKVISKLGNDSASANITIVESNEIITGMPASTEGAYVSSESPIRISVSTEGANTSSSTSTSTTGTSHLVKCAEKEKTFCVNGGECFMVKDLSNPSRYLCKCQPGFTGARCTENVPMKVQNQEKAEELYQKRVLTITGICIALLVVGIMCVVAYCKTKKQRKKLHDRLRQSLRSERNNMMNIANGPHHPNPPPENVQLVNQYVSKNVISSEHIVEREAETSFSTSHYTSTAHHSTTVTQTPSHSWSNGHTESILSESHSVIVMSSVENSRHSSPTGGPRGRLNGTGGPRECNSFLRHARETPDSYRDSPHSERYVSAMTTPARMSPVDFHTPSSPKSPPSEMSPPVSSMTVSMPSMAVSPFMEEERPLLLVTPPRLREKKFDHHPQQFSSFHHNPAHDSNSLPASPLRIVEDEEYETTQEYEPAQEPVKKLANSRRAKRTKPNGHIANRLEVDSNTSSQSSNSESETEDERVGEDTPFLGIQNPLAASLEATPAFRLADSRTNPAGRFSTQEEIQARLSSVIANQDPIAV
In assay [7] the test system is Neuregulin-1 EGF-like domain. Put plainly: small molecules binding NRG1 EGF domain – biochemical, small-molecule microarray, 635 nm fluorescence, primary screen (AID 1081).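 Also: binding of the protein to compounds printed on small-molecule microarray slides.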 Conditions: higher = more signal.
Assay [8] is described as follows: FRG1 expression reporter modulators in myotubes – cell-based, C2C12 myotubes, firefly/Renilla luciferase, luminescence, FRG1 inhibition for FSHD, primary screen (AID 1084). Conditions: FRG1 promoter luciferase, higher = more signal, called active from +8 up or from −8 down.
A short description of assay [9]: small molecules captured by biotinylated probe aFST – biochemical, small-molecule microarray, fluorescence 635/667, stem cell growth factor project, primary screen (AID 1086).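 Also: score merges 667 nm fluorescence with signal-to-noise of each printed compound spot.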 Conditions: higher = more signal.
Assay [10] can be described thus: binders of probe aHhip on microarray, primary screen, stem cell growth factor project, biochemical, small-molecule microarray, fluorescence 635/667 (AID 1087).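 Also: score merges spot fluorescence at 667nm with spot signal to noise ratio.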 As to conditions: higher = more signal.
In assay [11] the test system is PRMT1 (protein arginine N-methyltransferase 1). Kind of assay: small molecules binding arginine methyltransferase PRMT1 – biochemical, small-molecule microarray, 635 nm fluorescence, primary screen (AID 1088).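 Also: binding of Prmt1 protein to compounds spotted on small-molecule microarray slides.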 As to conditions: higher = more signal.
Assay [12] in a line: growth effects on S. cerevisiae YJM789 – YJM789 clinical isolate, OD600, 24 h, basal, primary screen (AID 1089).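 Also: growth of clinical yeast isolate S. cerevisiae YJM 789 seeded 1000 cells per well; test concentration not given here.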 Conditions: higher = more signal, called active from +8 up or from −8 down.
Assay [13] in a line: S. pombe growth modifiers, basal conditions – strain 972, OD600, 24 h, no modulator, primary screen (AID 1090).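 Also: basal condition with compound alone and no growth modifier present; test concentration not given here.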 Conditions: S. pombe 972 growth, higher = more signal, called active from +8 up or from −8 down.
Assay [14] in a line: budding yeast growth modifiers under rapamycin – strain BY4716, OD600, 96 h, primary screen (AID 1091). Also: test concentration not given here. As to conditions: S. cerevisiae BY4716 + rapamycin, higher = more signal, called active from +8 up or from −8 down.
The target of assay [15] is Torsin-1A-interacting protein 2 (Homo sapiens) (UniProt Q8NFQ8). Put plainly: small molecules binding lysate-expressed LULL1 – cell lysate, human LULL1 lysate, 635/667 nm fluorescence, primary screen (AID 1092).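 Also: probe is lysate of COS7 cells overexpressing human LULL1; score merges per-feature 667 nm fluorescence with signal-to-noise.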 Conditions: small-molecule microarray, hLULL1 lysate binding, 635 nm fluorescence; higher = more signal.
Sequence of Torsin-1A-interacting protein 2 (Homo sapiens) (Q8NFQ8 whole entry, looked up): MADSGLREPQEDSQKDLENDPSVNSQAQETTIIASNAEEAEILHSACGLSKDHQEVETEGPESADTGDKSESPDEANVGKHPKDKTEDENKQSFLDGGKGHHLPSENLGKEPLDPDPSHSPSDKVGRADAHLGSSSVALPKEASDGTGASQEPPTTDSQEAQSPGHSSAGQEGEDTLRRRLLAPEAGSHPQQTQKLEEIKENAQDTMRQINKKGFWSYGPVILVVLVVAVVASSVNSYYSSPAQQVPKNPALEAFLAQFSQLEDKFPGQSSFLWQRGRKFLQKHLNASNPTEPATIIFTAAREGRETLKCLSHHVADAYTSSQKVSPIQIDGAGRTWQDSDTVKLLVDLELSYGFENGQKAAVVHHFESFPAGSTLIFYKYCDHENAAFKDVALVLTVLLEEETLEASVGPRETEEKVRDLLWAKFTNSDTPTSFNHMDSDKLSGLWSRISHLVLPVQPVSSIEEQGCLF
Assay [16] in a line: optical density change of DRC41 E. coli – strain DRC41, OD650, 24 h, E. coli filamentation project, primary screen (AID 1093).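 Also: MC1000 strain lacking acrAB efflux and sulA so SOS filamentation is blocked; test concentration not given here.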 As to conditions: E. coli DRC41 growth, higher = more signal, called active from +8 up or from −8 down.
Assay [17] is described as follows: probe aLefty2 binding to arrayed compounds – biochemical, biotinylated probe, 635/667 nm fluorescence, primary screen (AID 1094).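 Also: score merges spot fluorescence near 667 nm with spot signal-to-noise ratio.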 As to conditions: small-molecule microarray, higher = more signal.
The test system of assay [18] is Noggin (protein binding on small-molecule microarray). Kind of assay: small molecules binding Noggin protein – biochemical, 635/667 nm fluorescence, primary screen (AID 1095).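 Also: score merges 667 nm feature fluorescence with signal to noise over triplicate slides.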 Conditions: 635 nm fluorescence, higher = more signal.
The target of assay [19] is Neurogenic locus notch homolog protein 3 (Homo sapiens) (UniProt Q9UM47). Put plainly: small molecules binding NOTCH3 protein – biochemical, 635/667 nm fluorescence, primary screen (AID 1096). As to conditions: small-molecule microarray, 635 nm fluorescence, higher = more signal.
Sequence of Neurogenic locus notch homolog protein 3 (Homo sapiens) (Q9UM47 whole entry, looked up): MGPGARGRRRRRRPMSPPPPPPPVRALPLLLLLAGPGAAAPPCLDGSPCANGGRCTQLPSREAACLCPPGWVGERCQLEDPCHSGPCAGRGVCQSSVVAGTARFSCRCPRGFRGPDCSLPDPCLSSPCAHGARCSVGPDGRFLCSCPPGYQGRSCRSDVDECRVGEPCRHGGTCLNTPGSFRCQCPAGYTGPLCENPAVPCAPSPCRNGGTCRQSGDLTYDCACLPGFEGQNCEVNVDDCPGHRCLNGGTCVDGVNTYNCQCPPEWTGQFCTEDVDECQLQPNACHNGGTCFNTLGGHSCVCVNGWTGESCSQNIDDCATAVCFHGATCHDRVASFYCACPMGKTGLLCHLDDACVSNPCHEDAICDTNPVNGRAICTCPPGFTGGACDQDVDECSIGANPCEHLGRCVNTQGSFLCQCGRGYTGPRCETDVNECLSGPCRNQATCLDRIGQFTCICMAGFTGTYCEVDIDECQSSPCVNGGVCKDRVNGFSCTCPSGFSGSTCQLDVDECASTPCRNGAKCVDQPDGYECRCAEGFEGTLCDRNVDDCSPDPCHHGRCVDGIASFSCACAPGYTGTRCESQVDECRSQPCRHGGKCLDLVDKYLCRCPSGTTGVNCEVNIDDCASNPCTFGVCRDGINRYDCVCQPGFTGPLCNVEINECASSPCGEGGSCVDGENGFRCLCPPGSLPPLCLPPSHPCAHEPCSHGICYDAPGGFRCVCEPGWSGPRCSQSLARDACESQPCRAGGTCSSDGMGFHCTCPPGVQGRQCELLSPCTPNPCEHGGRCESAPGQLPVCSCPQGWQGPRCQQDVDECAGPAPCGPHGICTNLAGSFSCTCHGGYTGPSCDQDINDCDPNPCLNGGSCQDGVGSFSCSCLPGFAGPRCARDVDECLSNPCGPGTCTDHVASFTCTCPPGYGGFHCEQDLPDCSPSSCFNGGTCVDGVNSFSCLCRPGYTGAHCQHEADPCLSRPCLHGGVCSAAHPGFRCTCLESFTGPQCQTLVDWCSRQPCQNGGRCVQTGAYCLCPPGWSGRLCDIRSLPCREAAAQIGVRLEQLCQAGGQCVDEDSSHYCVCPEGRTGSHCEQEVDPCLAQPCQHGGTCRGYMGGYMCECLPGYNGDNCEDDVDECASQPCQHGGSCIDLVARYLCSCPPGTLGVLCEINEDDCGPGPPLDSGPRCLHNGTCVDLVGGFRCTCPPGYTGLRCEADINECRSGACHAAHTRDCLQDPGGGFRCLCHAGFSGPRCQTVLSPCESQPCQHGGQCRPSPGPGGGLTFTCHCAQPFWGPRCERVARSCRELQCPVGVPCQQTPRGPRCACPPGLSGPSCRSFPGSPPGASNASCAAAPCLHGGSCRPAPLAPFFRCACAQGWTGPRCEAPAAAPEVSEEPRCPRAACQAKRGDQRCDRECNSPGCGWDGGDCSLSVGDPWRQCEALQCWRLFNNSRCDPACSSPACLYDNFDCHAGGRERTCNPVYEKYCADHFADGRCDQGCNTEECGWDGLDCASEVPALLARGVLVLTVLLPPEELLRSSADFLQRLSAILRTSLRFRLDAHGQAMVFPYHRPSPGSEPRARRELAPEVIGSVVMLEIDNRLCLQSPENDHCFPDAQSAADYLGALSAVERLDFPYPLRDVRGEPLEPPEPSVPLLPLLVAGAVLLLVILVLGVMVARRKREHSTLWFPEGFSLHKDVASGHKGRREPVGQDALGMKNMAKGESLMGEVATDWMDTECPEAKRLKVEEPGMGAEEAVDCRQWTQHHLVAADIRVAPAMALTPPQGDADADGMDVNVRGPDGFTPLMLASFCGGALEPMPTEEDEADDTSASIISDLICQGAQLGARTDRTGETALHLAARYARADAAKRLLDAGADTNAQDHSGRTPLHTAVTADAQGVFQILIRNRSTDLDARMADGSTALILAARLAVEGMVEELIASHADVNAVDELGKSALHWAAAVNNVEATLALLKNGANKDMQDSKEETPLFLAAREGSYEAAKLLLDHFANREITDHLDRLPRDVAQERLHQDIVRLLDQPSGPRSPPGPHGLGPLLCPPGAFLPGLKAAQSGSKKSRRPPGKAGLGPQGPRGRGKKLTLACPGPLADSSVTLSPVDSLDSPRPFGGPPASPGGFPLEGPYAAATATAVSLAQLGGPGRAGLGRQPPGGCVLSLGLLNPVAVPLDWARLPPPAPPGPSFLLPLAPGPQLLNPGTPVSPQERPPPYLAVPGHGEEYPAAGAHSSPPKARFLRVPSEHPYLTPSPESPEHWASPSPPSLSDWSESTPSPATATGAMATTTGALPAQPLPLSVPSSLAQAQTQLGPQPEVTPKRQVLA
Assay [20] can be described thus: probe aEGFR binding to arrayed compounds – biochemical, biotinylated probe, 635/667 nm fluorescence, primary screen (AID 1097).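 Also: probe is a biotinylated anti-EGFR antibody binding compounds printed on slides; score combines fluorescence near 667 nm and signal to noise of each spot.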 Conditions: small-molecule microarray, higher = more signal.

The source made the active and inactive calls.

Consider `COc1ccc(O[C@H]2C=C[C@@H](c3ccccc3)O[C@@H]2COC(=O)CCC(C)=NOC(C)CN2CCCc3nc(C)c(C)cc32)cc1` (stereo not given in full), for which the composite z-score in [1] is -0.451; in assay [2], -0.395; in [3], -0.062; in assay [4], 0.623; in assay [5], 0.571; in assay [6] it was 0.858. The composite z-score in assay [7] is 0.967; in assay [9], 0.506; in assay [10], -0.199; in [11] it was 1.35; in [15], 1.36; in assay [17], -0.0345. In addition, the composite z-score in assay [18] was 0.755; in [19], 1.01; in assay [20], -0.0106. Further, the z-score was -0.863 (inactive) in [8]; 0.194 (inactive) in assay [12]; -0.629 (inactive) in assay [13]; -0.0642 (inactive) in assay [14]; 1.43 (inactive) in assay [16].

For the compound `CO[C@H]1COC(=O)[C@@H](C)COC(=O)[C@H](COCc2ccccc2)NC(=O)CC=C[C@H]1C`, the composite z-score is -0.325 in assay [1]; 1.45 in assay [2]; -0.156 in assay [3]; -0.607 in assay [4]; -1.58 in assay [5]; -1.19 in assay [6]. In addition, the composite z-score in assay [7] was -1.43; in assay [9] it was 0.1; in [10], -0.0672; in assay [11] it was 0.409; in [15] it was -1.28; in assay [17], -0.128. Besides, the composite z-score in [18] is 0.98; in assay [19] it was -0.944; in assay [20] it was -0.196. Further, the z-score was -0.335 (inactive) in assay [8]; 0.0827 (inactive) in assay [12]; -0.704 (inactive) in assay [13]; 0.007 (inactive) in assay [14]; 0.456 (inactive) in assay [16].

For the compound `CCCNC(=O)OC[C@H]1O[C@H](CCON=C(C)C)C=C[C@@H]1Oc1ccc(OC)cc1`, the composite z-score in assay [1] is 0.0684; in [2] it was -0.152; in assay [3] it was -0.0598; in assay [4] it was 0.332; in [5], -0.482; in [6] it was 0.0871. The composite z-score in [7] was -0.327; in [9], 0.139; in assay [10], -0.226; in [11], 0.612; in assay [15], 0.876; in [17], 0.0472. Moreover, the composite z-score in assay [18] was 0.422; in [19], -0.216; in assay [20] it was -0.0581. The z-score was 0.534 (inactive) in [8]; -0.578 (inactive) in assay [12]; -5.54 (inactive) in assay [13]; 0.0158 (inactive) in assay [14]; 0.964 (inactive) in assay [16].

Take `COc1ccc(C#C[C@@H]2C=C[C@H](OC(C)=O)[C@@H](COC(C)=O)O2)cc1`: the composite z-score was -0.068 in assay [1]; 0.101 in [2]; -0.0769 in assay [3]; 0.288 in assay [4]; 0.395 in assay [5]; 0.198 in assay [6]. In addition, the composite z-score was -0.0975 in assay [7]; -0.0985 in assay [9]; -0.191 in assay [10]; 0.474 in [11]; 0.387 in assay [15]; 0.0164 in assay [17]. Also, the results for the composite z-score in assay [18], in assay [19] and in assay [20] were 0.622, 0.493 and -0.122, respectively. The z-score in [8] was 0.742 (inactive); in assay [12], -0.551 (inactive); in assay [13] it was -2.35 (inactive); in [14] it was -0.451 (inactive); in assay [16] it was 1.04 (inactive).

With `COC(=O)CC=C[C@@H](C)[C@@H](C=NO[C@@H]1O[C@H](COC(C)=O)[C@@H](OC(C)=O)[C@H](OC(C)=O)[C@H]1OC(C)=O)OC`, the composite z-score in assay [1] is -0.48; in assay [2], 1.26; in assay [3], 0.0167; in assay [4], -0.41; in assay [5], 1.03; in [6] it was -0.617. Besides, the composite z-score in [7] was -1.05; in assay [9], 0.354; in assay [10], 0.189; in assay [11] it was 1.18; in assay [15] it was 0.062; in [17], -0.0397. Further, the composite z-score in assay [18] is 0.27; in assay [19] it was -0.297; in assay [20] it was -0.0506. In addition, the z-score in assay [8] was 0.572 (inactive); in assay [12], 0.492 (inactive); in [13], 0.146 (inactive); in assay [14], 0.119 (inactive); in assay [16], -0.742 (inactive).

The values above are taken from PubChem BioAssay.
